{
  "source": "PubChem BioAssay (EPA / NIEHS)",
  "note": "Several values for one entry are separate records, joined by “and”; a condition that tells them apart may be missing. Equal entries are not always repeated. Inconclusive results are not listed. Where a structure was tested more than once in an assay, its records may differ in their call. Activity calls are given as the source filed them. The calls were made as follows: active = hit-call score of the fitted dose curve at least 0.9, where 1 is the maximum; inconclusive = response in the unintended direction; inactive = score below 0.9.",
  "data": [
    {"assay": "TOX21_p53_BLA_p3_viability: Viability Assessment in the Tox21 HCT-116 p53 Agonism Beta-lactamase Assay, Phase 3 (AID 2283593);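 also: cells exposed to compound for 16 h before reading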", "from_the_text": "TOX21_p53_BLA_p3 is a cell-based, single-readout assay that uses HCT116, a human intestinal cell line, […] in a 1536-well plate.TOX21_p53_BLA_p3_viability is an assay readout measuring cellular ATP content and detected with CellTiter-Glo Luciferase-coupled ATP quantitation.TOX21_p53_BLA_p3_viability used a type of viability reporter where loss-of-signal activity can be used to understand changes in the cell viability. Furthermore, this assay endpoint can be referred to as a secondary readout, because this assay has produced multiple assay endpoints where this one serves a viability function. To generalize the intended target to other relatable targets, this assay endpoint is annotated to the cell cycle intended target family, where the subfamily is cytotoxicity.\nThawing Method: Place 14 mL of pre-warmed thaw medium into a 15 mL of conical tub. Remove the vial of cells to be thawed from liquid nitrogen and thaw rapidly by placing at 37C in a water bath with gentle agitation for 1-2 minutes. Decontaminate the vial by wiping with 70% ethanol before opening in a biological safety cabinet. Transfer the vial contents drop-wise into 14 mL of thaw medium in a sterile 15-mL conical tub. Centrifuge cells at 900 rpm for 4 minutes and resuspend in thaw medium. Transfer contents to the T75 tissue culture flask containing Thaw Medium and place flask in a humidified 37C/5% CO2 incubator. Switch to growth medium at first passage.Propagation Method: Aspirate medium, rinse once in DPBS, add 0.25% Trypsin/EDTA and swirl to coat the cell evenly. Add an equal volume of Growth Medium to inactivate Trypsin after 2-3 minutes incubation at 37C. Centrifuge cells at 900 rpm for 4 minutes and resuspend in growth medium. Cell should be passage or fed at least twice a week.Assay Protocol: Harvest cells from culture in growth medium and resuspend in assay medium. 2.2 Dispense 4000 cells/5 uL/well into 1536-well black/clear bottom plates using a Multidrop dispenser. After the cells were incubated at 37C for 5 hours, 23 nL of compounds dissolved in DMSO were transferred to the assay plate by a PinTool resulting in a 217-fold dilution. Incubate the plates for 16 hours at 37C, 5% CO2. Add 1 uL of 6X LiveBLAzer FRET B/G (CCF4-AM) Substrate Mixture to each well using a BioRAPTR dispenser and incubate the plates at room temperature for 2 hours. Measure fluorescence intensity at 460 and 530 nm emission and 405 nm excitation by an Envision detector. Data is expressed as the ratio of 460nm/530nm emissions. Add 4 uL of Cell-titer Glo to each well using BioRAPTR and incubate the plates at room temperature for […]. For cell viability readout that measures cytotoxicity, 4 ul/well of CellTiter-Glo reagent was added into the assay plates using a Flying Reagent Dispenser. After 30 min incubation at room temperature, the luminescence intensity in the plates was measured using a ViewLux plate reader.", "values": [
      {"compound": "CC(C)c1cccc(O)c1", "outcome": "inactive"},
      {"compound": "CCCCCCCCCCCCCCCCCC(=O)OCC(CC)CCCC", "note": "(stereo not given)", "outcome": "inactive"},
      {"compound": "Cc1ccccc1C=O", "outcome": "inactive"},
      {"compound": "C#C[C@]1(O)CC[C@H]2[C@@H]3CCC4=Cc5oncc5C[C@]4(C)[C@H]3CC[C@@]21C", "outcome": "inactive"},
      {"compound": "CCC(C)CCCC(C)(C)O", "note": "(stereo not given)", "outcome": "inactive"},
      {"compound": "CC(C)[C@H]1CC[C@@H](C)CC1=O", "outcome": "inactive"},
      {"compound": "NCCCCCCN", "outcome": "inactive"},
      {"compound": "Cc1ccc(C(=O)c2cc(O)c(O)c([N+](=O)[O-])c2)cc1", "AC50": "46.1 µM (active)", "outcome": "inactive"},
      {"compound": "O=C1OC2(c3cc(Br)c(O)c(Br)c3Oc3c2cc(Br)c(O)c3Br)c2c(Cl)c(Cl)c(Cl)c(Cl)c21", "AC50": "48.3 µM (active) and 20.9 µM (active)"},
      {"compound": "CC(C)=CCCC(C)=CCCC(C)=CCO", "outcome": "inactive"},
      {"compound": "Cc1ccc(Nc2ccc(O)c3c2C(=O)c2ccccc2C3=O)cc1", "outcome": "inactive"},
      {"compound": "c1cc(C(c2ccc(OCC3CO3)cc2)c2ccc(OCC3CO3)cc2)ccc1OCC1CO1", "note": "(stereo not given)", "outcome": "inactive"},
      {"compound": "O=C(O)COCCN1CCN(C(c2ccccc2)c2ccc(Cl)cc2)CC1", "note": "(stereo not given)", "outcome": "inactive"},
      {"compound": "CC1CC(OC(=O)c2ccccc2O)CC(C)(C)C1", "note": "(stereo not given)", "AC50": "22.5 µM (active)", "outcome": "inactive"},
      {"compound": "CCCCCCOC(=O)CCCCC", "outcome": "inactive"},
      {"compound": "CC(C)[C@@H]1CC[C@@H](C)CC1=O", "outcome": "inactive"},
      {"compound": "c1ccc2[nH]ccc2c1", "outcome": "inactive"},
      {"compound": "C=CC(=O)NCOCC(C)C", "outcome": "inactive"},
      {"compound": "BrC1CCC(Br)C(Br)CCC(Br)C(Br)CCC1Br", "note": "(stereo not given)", "outcome": "inactive", "AC50": "15.1 µM (active)"},
      {"compound": "COC(C)CCO", "note": "(stereo not given)", "outcome": "inactive"},
      {"compound": "CC(=O)OCC=Cc1ccccc1", "outcome": "inactive"},
      {"compound": "CCCC(=O)C(C)=O", "outcome": "inactive"},
      {"compound": "Cc1ccc(C=O)s1", "outcome": "inactive"},
      {"compound": "CCCc1c(OCCCOc2ccc(OCC(=O)O)cc2)ccc(C(C)=O)c1O", "outcome": "inactive"},
      {"compound": "C[C@]12CC[C@H]3[C@@H](CCC4=CC(=O)CC[C@@]43C)[C@@H]1CC[C@@H]2C(=O)CO", "outcome": "inactive"},
      {"compound": "CC(C)=CCO", "outcome": "inactive"},
      {"compound": "C=CC[N+](C)(C)CC=C", "outcome": "inactive"},
      {"compound": "O=c1cc(-c2ccccc2)oc2cc(O)cc(O)c12", "outcome": "inactive"},
      {"compound": "O=C(O)Cc1cccc2ccccc12", "outcome": "inactive"},
      {"compound": "CC[Si](OC(C)=O)(OC(C)=O)OC(C)=O", "outcome": "inactive"},
      {"compound": "C=CC(=O)OCC(O)COc1ccccc1", "note": "(stereo not given)", "AC50": "75.6 µM (active)"},
      {"compound": "c1ccc(CCCc2ccccn2)cc1", "outcome": "inactive"},
      {"compound": "CCCCCCCCCCCCN(CCCCCCCCCCCC)CCCCCCCCCCCC", "outcome": "inactive"},
      {"compound": "OCCOCCOCCOCCO", "outcome": "inactive"},
      {"compound": "CC(=O)OCCC(C)CC(C)(C)C", "note": "(stereo not given)", "outcome": "inactive"},
      {"compound": "NC(N)=NC(=O)c1nc(Cl)c(N)nc1N", "outcome": "inactive"},
      {"compound": "O=S(=O)(O)c1ccc(O)c2ncccc12", "outcome": "inactive"}
    ]}
  ]
}
